Reference: PubChem BioAssay
Active and inactive are the calls of the source.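 How the source made its calls, unless noted: active means fluorescence slope higher than the sample average by over 3 SD (cut at about -0.22 in these data, passing the limit was not always enough); inactive means the rest.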

Experiments:
[1] = inhibitors of TNFa-induced NFkB p65 translocation, primary screen, imaging, HUVEC, MLSMR starter and 10KST1 sets (AID 438;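 active means inhibition above 20% together with a positive visual image hit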;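 further: compound added about 3h40 before a 20 min TNFalpha stimulation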;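 on inhibition: signal is the nuclear over cytoplasmic p65 intensity ratio per well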); details: HUVEC TNFa-induced p65 nuclear translocation; cell count: measured here: nuclei count (cytotoxicity indicator), at 2.08 µM; inhibition: at 2 µM, stronger effect = higher value, 0% TNFa-plus-vehicle, 100% no-TNFa wells
[2] = inhibitors of mutant huntingtin aggregation, primary screen, imaging, exon1htt(103Q)mCFP cells, high-content imaging (AID 483;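 active means visual image review flags a hit and inhibition of aggregation exceeds 20%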;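 further: compound exposure lasted 3 days before fixation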;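 on nuclei count: percent of the per-plate median nuclei count of sample wells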); details: exon1htt(103Q)mCFP cell line, aggregate imaging, at 2 µM; inhibition of aggregation: stronger effect = higher value; nuclei count: measured here: cell count, toxicity
[3] = inhibitors of E-selectin induction by TNFa, primary screen, imaging, HUVEC, immunofluorescence, MLSMR starter and 10KST1 sets (AID 487;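 active means visually confirmed hit in the image check and inhibition above 20%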;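 on inhibition: signal is fraction of cell area covered by stained E-selectin grains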;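 on nuclei count: 100% = median nuclei count of all wells on the same plate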); details: HUVEC TNFalpha-induced E-selectin immunofluorescence imaging, at 2 µM; inhibition: stronger effect = higher value; nuclei count: measured here: cell number, toxicity
[4] = target: Voltage-gated potassium channel subunit beta-2 (Rattus norvegicus) (UniProt P62483); test: KvBeta enzyme negative modulators, primary screen, biochemical, NADPH fluorescence (AID 622); details: recombinant KvBeta, 4-cyanobenzaldehyde reduction, at 10 µM, stronger effect = higher value;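 further: slope of raw intensity against log time taken from 70 to 1610 s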
[5] = target: Voltage-gated potassium channel subunit beta-2 (Rattus norvegicus) (UniProt P62483); test: KvBeta positive modulators, primary screen, biochemical, NADPH fluorescence (AID 623;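 active means NADPH fluorescence slope more negative than the mean of all samples by about 3 SD, 99.7% confidence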;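 further: fluorescence intensity change per second fitted from 20 to 320 s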); details: Recombinant KvBeta, NADPH fluorescence decrease slope, 10 min; at 10 µM; stronger effect = lower value
[6] = target: Alpha-2C adrenergic receptor (Homo sapiens) (UniProt P18825); test: modulators of alpha2C/GIRK thallium flux, primary screen, cell-based, HEK293 alpha2C/GIRK1/2 (AID 624;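 active means fluorescence slope after compound addition differing from the mean of all screened samples at 99.7% confidence, in either direction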;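 further: slope of fluorescence ratio to pre-addition baseline per second over 15 to 24 s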); details: thallium flux BTC fluorescence, at 10 µM, actives lie on both sides
[7] = inhibitors of Sendai virus-induced IRF3 signaling, primary screen, TLR/RLR signaling modifier project, cell-based, Sendai virus stimulus, luciferase, 10K MLSCN set (AID 602276;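 active means inhibition at or above 50% at 10 µM; inactive means inhibition below 50%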;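 further: firefly luciferase from ISG56 promoter only with Renilla not read in this screen; 0% = Sendai virus plus DMSO and 100% = medium plus DMSO without virus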); details: HEK293 RL24 IRF3 luciferase reporter, at 10 µM, stronger effect = higher value
[8] = inhibitors of poly I:C-induced TLR3 signaling, primary screen, cell-based, poly I:C stimulus, luciferase, 10K MLSCN set (AID 602277;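 active means inhibition of the reporter signal at or above 50%; inactive means inhibition below 50%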); details: HEK293-TLR3 RL24 IRF3 luciferase reporter, at 10 µM, stronger effect = higher value

Chain of Alpha-2C adrenergic receptor (Homo sapiens) (P18825 whole entry, looked up): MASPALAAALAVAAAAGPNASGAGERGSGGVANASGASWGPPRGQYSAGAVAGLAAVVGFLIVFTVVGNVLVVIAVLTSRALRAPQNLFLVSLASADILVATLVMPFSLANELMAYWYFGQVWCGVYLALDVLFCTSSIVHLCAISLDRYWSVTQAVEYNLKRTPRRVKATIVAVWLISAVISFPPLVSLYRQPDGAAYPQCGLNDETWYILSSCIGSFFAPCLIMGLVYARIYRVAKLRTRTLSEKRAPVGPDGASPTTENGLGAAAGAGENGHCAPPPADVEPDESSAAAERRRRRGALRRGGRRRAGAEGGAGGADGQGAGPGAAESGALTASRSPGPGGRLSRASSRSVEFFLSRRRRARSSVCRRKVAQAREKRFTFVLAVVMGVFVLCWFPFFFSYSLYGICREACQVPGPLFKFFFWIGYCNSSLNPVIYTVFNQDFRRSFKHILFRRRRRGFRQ
Chain of Voltage-gated potassium channel subunit beta-2 (Rattus norvegicus) (P62483 whole entry, looked up): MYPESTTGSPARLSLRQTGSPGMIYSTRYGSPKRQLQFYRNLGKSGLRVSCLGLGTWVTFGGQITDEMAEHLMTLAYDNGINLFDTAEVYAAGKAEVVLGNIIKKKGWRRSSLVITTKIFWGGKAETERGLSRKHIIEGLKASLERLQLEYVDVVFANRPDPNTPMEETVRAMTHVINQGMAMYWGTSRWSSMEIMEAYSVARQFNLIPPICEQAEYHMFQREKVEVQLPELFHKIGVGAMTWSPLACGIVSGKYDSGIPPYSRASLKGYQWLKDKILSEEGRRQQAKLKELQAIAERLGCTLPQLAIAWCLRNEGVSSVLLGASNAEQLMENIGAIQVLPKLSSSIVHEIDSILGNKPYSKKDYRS

SMILES	cell count [1]	inhibition [1]	inhibition of aggregation [2]	nuclei count [2]	inhibition [3]	nuclei count [3]	fluorescence slope [4]	NADPH fluorescence slope [5]	slope [6]	inhibition [7]	inhibition [8]
CCOC(=O)CSc1nnc(-c2ccc(NS(=O)(=O)c3ccc(C)cc3)cc2)o1	813	-6.7% (inactive)	-0.7% (inactive)	98.9%	-37.7% (inactive)	108%	-0.433 (inactive)	-4.4e-05 (inactive)	0.00389 (inactive)	8.31% (inactive)	29.4% (inactive)
O=C(CSc1nnc2ccccn12)c1ccccc1	535	7.7% (inactive)	2.2% (inactive)	105%	23.4% (inactive)	70.9%	-0.46 (inactive)	4e-05 (inactive)	0.00782 (inactive)	-34.1% (inactive)	-86.4% (inactive)
COc1cc(CN2CCN(C(=O)CC(C)C)CC2)cc(OC)c1O	642	-11% (inactive)	-4.6% (inactive)	99.7%	-52.5% (inactive)	90.3%	-0.583 (inactive)	-2.8e-05 (inactive)	0.00548 (inactive)	5.89% (inactive)	16% (inactive)
COCCNC(=O)CC(NS(=O)(=O)c1ccc(NC(C)=O)cc1)C(C)C (stereo not drawn)	435	6.5% (inactive)	-1.2% (inactive)	105%	-122% (inactive)	107%	-0.397 (inactive)	-7.5e-05 (inactive)	0.00454 (inactive)	8.34% (inactive)	25.9% (inactive)
CCOC(=O)c1ccc(S(=O)(=O)Nc2cc(C(C)(C)C)no2)cc1	551	-10.3% (inactive)	5.8% (inactive)	108%	-194% (inactive)	152%	-0.612 (inactive)	5.6e-06 (inactive)	0.00811 (inactive)	-7.27% (inactive)	-2.9% (inactive)
CCOC(=O)N1CCN(C(=O)COc2ccc(S(=O)(=O)NC3CCCCC3)cc2C)CC1	536	9.7% (inactive)	-14.2% (inactive)	105%	-31.8% (inactive)	93.5%	-0.644 (inactive)	-4.2e-05 (inactive)	0.00446 (inactive)	3.18% (inactive)	-12.8% (inactive)
CC(C)(C)C(=O)NC1CCN(C(=O)N2CCCC2)CC1	685	-6.3% (inactive)	-5.3% (inactive)	107%	-36.6% (inactive)	118%	-0.311 (inactive)	-3.2e-05 (inactive)	0.00525 (inactive)	12.1% (inactive)	20.9% (inactive)
CCOC(=O)C(C(=O)OCC)C(C)C#CCN1CCCCC1 (stereo not drawn)	325	-1.3% (inactive)	-11.4% (inactive)	99.7%	-79.7% (inactive)	113%	-0.322 (inactive)	-5.7e-05 (inactive)	0.00551 (inactive)	16.5% (inactive)	26.6% (inactive)
CCOC(=O)Cn1nc(-c2ccc(C)cc2)ccc1=O	534	-21% (inactive)	31% (inactive)	121%	-42.9% (inactive)	108%	-0.393 (inactive)	-0.000149 (inactive)	0.00747 (inactive)	-9.24% (inactive)	-5.48% (inactive)
CCOC(=O)CSC1=C(C#N)C(c2ccc(C)o2)CC(=O)N1 (stereo not drawn)	557	14.4% (inactive)	29.1% (inactive)	3.4%	-60% (inactive)	95%	-0.511 (inactive)	-2e-05 (inactive)	0.00803 (inactive)	10.4% (inactive)	87.6% (active)
Cc1ccc(C(=O)N2CCN(C(=O)c3ccc(C)c(C)c3)C(C)C2)cc1C (stereo not drawn)	409	-0.7% (inactive)	-2.3% (inactive)	94.3%	-179% (inactive)	200%	-0.264 (inactive)	-5.3e-05 (inactive)	0.00164 (inactive)	4.92% (inactive)	22.7% (inactive)
CCc1[nH]nc2c1C(c1cccc(OC(=O)N3CCOCC3)c1)C(C#N)=C(N)O2 (stereo not drawn)	393	-20.5% (inactive)	-8.9% (inactive)	98.5%	9.4% (inactive)	87.2%	-0.563 (inactive)	-2e-05 (inactive)	0.00573 (inactive)	20.6% (inactive)	22.7% (inactive)
COc1ccc(Cn2nnnc2C(c2ccccc2OC)N2CCC(C(N)=O)CC2)cc1 (stereo not drawn)	315	4.4% (inactive)	6.9% (inactive)	74.4%	-39.5% (inactive)	114%	-0.604 (inactive)	-4.2e-05 (inactive)	0.00453 (inactive)	10.7% (inactive)	25.5% (inactive)
O=C(NC1CCCCC1)C1CCCN1C(=O)NCc1ccccc1 (stereo not drawn)	317	3.4% (inactive)	7.5% (inactive)	106%	-33.5% (inactive)	120%	-0.43 (inactive)	-5.2e-05 (inactive)	0.00543 (inactive)	5.02% (inactive)	10.2% (inactive)
CCOc1ccc(CN2C(=O)c3ccccc3C2C(=O)NCc2cccnc2)cc1 (stereo not drawn)	500	-1.1% (inactive)	-9.9% (inactive)	110%	-52.5% (inactive)	94.3%	-0.599 (inactive)	-1.6e-05 (inactive)	0.00638 (inactive)	8.35% (inactive)	16.9% (inactive)
CCOC(=O)c1cccc(NC(=O)CS(=O)(=O)Cc2nc(-c3cccc(OC)c3)oc2C)c1	572	-40.8% (inactive)	-19.3% (inactive)	106%	-15.4% (inactive)	102%	-0.524 (inactive)	-3.5e-05 (inactive)	0.00568 (inactive)	-5.01% (inactive)	12.4% (inactive)
O=C(CSc1nc(-c2ccco2)cc(C(F)(F)F)n1)NCCCn1ccnc1	674	-1.9% (inactive)	2.9% (inactive)	119%	-43.1% (inactive)	113%	-0.537 (inactive)	2.4e-05 (inactive)	0.0076 (inactive)	-4.59% (inactive)	13.6% (inactive)
CCOC(=O)c1nc2sc3c(c2c(=O)[nH]1)CCCC3	763	-1.6% (inactive)	-9.6% (inactive)	84.3%	2.7% (inactive)	102%	-0.0445 (active)	-1.1e-05 (inactive)	0.0045 (inactive)	13.1% (inactive)	11.2% (inactive)
Cc1ccc(CSc2nc3c(c(=O)[nH]2)CCC3)cc1	423	11.5% (inactive)	-3.3% (inactive)	103%	4.9% (inactive)	103%	-0.363 (inactive)	-2.9e-05 (inactive)	0.00659 (inactive)	-0.266% (inactive)	8.89% (inactive)
c1ccc2oc(SCc3cn4ccccc4n3)nc2c1	612	12.6% (inactive)	16.1% (inactive)	99.8%	-30.4% (inactive)	132%	-0.506 (inactive)	-4.1e-05 (inactive)	0.00508 (inactive)	-46.4% (inactive)	-151% (inactive)
COC(=O)c1ccccc1S(=O)(=O)NC(=O)c1ccccc1	368	-2.8% (inactive)	-12.4% (inactive)	96.8%	-26% (inactive)	114%	-0.593 (inactive)	-3.3e-08 (inactive)	0.00588 (inactive)	13.5% (inactive)	24.3% (inactive)
O=C(CN1CCN(c2nc(-c3ccc(F)cc3)cs2)CC1)NCc1ccc2c(c1)OCO2	491	9.9% (inactive)	5.2% (inactive)	108%	-34.5% (inactive)	107%	-0.582 (inactive)	-2.2e-05 (inactive)	0.00522 (inactive)	16.7% (inactive)	17.8% (inactive)
CCCC(=O)Nc1nnc(Sc2ccc(N(C)C)cc2)s1	671	4.8% (inactive)	-9.6% (inactive)	96.4%	-15.5% (inactive)	97.6%	-0.466 (inactive)	-2.9e-05 (inactive)	0.00582 (inactive)	-1.24% (inactive)	-10.3% (inactive)
Cc1ccc(-c2nc3cnccn3c2Nc2ccc3c(c2)OCO3)o1	913	2.3% (inactive)	2.9% (inactive)	130%	-109% (inactive)	114%	-0.483 (inactive)	-6.6e-05 (inactive)	0.00517 (inactive)	5.62% (inactive)	34.7% (inactive)
COc1ccc2ccccc2c1CN1CCN(C)CC1	441	-7.1% (inactive)	-14.9% (inactive)	93.7%	-40.6% (inactive)	123%	-0.444 (inactive)	-0.000107 (inactive)	0.00594 (inactive)	7.96% (inactive)	27.9% (inactive)
Cn1c(=O)c(=O)n(C)c2cc(S(=O)(=O)N3CCCCC3)ccc21	289	0.7% (inactive)	22.5% (inactive)	83.6%	-3.4% (inactive)	87.6%	-0.426 (inactive)	-7.3e-05 (inactive)	0.00642 (inactive)	14.8% (inactive)	14.6% (inactive)
CCCSCCCNC(=O)Cn1cc2c(n1)CCC(C)C2 (stereo not drawn)	652	-3.3% (inactive)	3.5% (inactive)	92%	21.4% (inactive)	103%	-0.615 (inactive)	-2.5e-05 (inactive)	0.00719 (inactive)	-8.61% (inactive)	10.5% (inactive)
O=S(=O)(c1ccccc1)N(Cc1nc(-c2ccccc2)no1)C1CCCCC1	446	2% (inactive)	5.6% (inactive)	76.3%	-57.4% (inactive)	96.2%	-0.461 (inactive)	-1.2e-05 (inactive)	0.00919 (inactive)	16.6% (inactive)	30.8% (inactive)
